Test results as given in PubChem BioAssay (NCATS).
Results filed as inconclusive are left out. Activity calls are given as the source filed them. Unless noted, calls follow the shape of the dose curve; as a rule, active = well fitted curve in the direction sought with a large enough effect; inconclusive = small, poorly fitted or top-dose-only effect, or another doubt; inactive = no such curve, though single readings can be large; an effect the other way counts as inactive or inconclusive.

Columns and labels:
[1] = biological target: Lysosomal acid glucosylceramidase (Homo sapiens) (UniProt P04062); experiment: Glucocerebrosidase-p2 (AID 348; in the data active = potency below about 10 µM; also: potency is read from the fitted curve at half-maximal effect); conditions: purified GBA, blue fluorogenic substrate, 40 min
Procedure, shortened: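 Normal human glucocerebrosidase (0.2 nM) with blue fluorogenic substrate (80 uM final) in citrate/phosphate pH 5.9 with 10mM sodium taurocholate, 0.01% tween-20; 40 min RT, NaOH/glycine stop; fluorescence Ex 365/Em 440; AC50 from a titration from 0.6 nM upwards.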

[2] = AP1 Signaling Pathway (AID 357; active = well fitted curve in either direction with a large enough effect, not every such curve was filed as active;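 also: ME-180 reporter cells stimulated with EGF at its EC50 level; % is scaled to controls: 0 for no effect and ±100 for the full control effect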); conditions: ME-180 AP-1-bla reporter, EGF-induced, beta-lactamase ratio, 5 h; at 7.69 µM (top of the series) unless noted
Procedure, shortened: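 A ratiometric CCF4 readout (405 nm excitation; 460 and 530 nm emission) quantified AP-1-driven beta-lactamase in ME-180 cells after 5 h with compound and EC50 EGF; AC50 values were derived for activators and inhibitors.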

[3] = NFAT Signaling Pathway (AID 444; active = well fitted curve in either direction with a large enough effect, not every such curve was filed as active;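 also: carbachol stimulus at about its EC50 of 1 µM final; % is scaled to controls: 0 for no effect and ±100 for the full control effect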); conditions: Jurkat NFAT-bla M1, carbachol, beta-lactamase ratio, 5 h; at 7.69 µM (top of the series) unless noted
Procedure, shortened: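 Read-out: CCF4 FRET ratio (460 nm/530 nm) after 1 h RT dye loading, used for %activity and AC50 from titration series. Cells: Jurkat NFAT-β-lactamase/M1 line, treated with compound plus 1 uM carbachol for 5 h, 37 °C.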

[4] = Stat Signaling Pathway (AID 446; active = well fitted curve in either direction with a large enough effect, not every such curve was filed as active;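 also: ME-180 cervical cancer cells given 40 pM IL-6 alongside compound; SIE-controlled beta-lactamase reporter measured as 460/530 nm FRET emission ratio; % is scaled to controls: 0 for no effect and ±100 for the full control effect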); conditions: ME-180 (cervical carcinoma) SIE beta-lactamase reporter, IL-6 stimulated, 5 h; at 7.69 µM (top of the series) unless noted
Procedure, shortened: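 Normalization used AC90 stimulation (300 pM IL-6) and AC90 inhibition (125 nM pan-JAK inhibitor at 40 pM IL-6). The underlying signal is SIE-driven beta-lactamase in ME-180 cells after 5 h IL-6 exposure with compound.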

[5] = biological target: Glucocorticoid receptor (Homo sapiens) (UniProt P04150); experiment: GR-GFP Redistribution (AID 450;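 active = compounds whose dose series gives a full or clear partial fitted curve of increased nuclear translocation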; also: potency is read from the fitted curve at half-maximal effect); conditions: U2OS GR-GFP nuclear translocation, laser cytometry, 2 h
[6] = biological target: Glucocorticoid receptor (Homo sapiens) (UniProt P04150); experiment: GR-EFC Redistribution (AID 451; calls by dose curve; also: potency is read from the fitted curve at half-maximal effect); conditions: CHO-K1 GR-EFC translocation, beta-gal luminescence, 2 h
Procedure, shortened: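 Translocation of GR-ED fusion to nuclear EA restores b-gal, read by luminescence after 1 h room-temperature detection. Engineered CHO-K1 biosensor cells, 1,000/well, exposed 2 h at 37 C to titrations up to 46 uM final.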

[7] = biological target: Mitogen-activated protein kinase 10 (Mus musculus) (UniProt Q61831); experiment: JNK3 AlphaScreen Assay (AID 530; active = well fitted curve in either direction with a large enough effect, not every such curve was filed as active;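 also: kinase came from lysate of stimulated human HepG2 cells; signal reports phosphorylation of biotinylated GST-cJun 1-79 at Ser73 with 10 µM ATP; % is scaled to controls: 0 for no effect and ±100 for the full control effect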); conditions: JNK3 lysate, c-Jun phosphorylation; series mostly up to 57.1 µM
Procedure, shortened: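 qHTS titrations with 15 min compound pre-incubation before adding ATP (10 uM final). Read-out: AlphaScreen of Ser73-phosphorylated biotin-GST-cJun using HepG2 lysate JNK3 activated by IL-1β and TNFα.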

[8] = biological target: 3',5'-cyclic-AMP phosphodiesterase 4B (Homo sapiens) (UniProt Q07343); experiment: qHTS Assay for Inhibitors of PDE-IV (AID 607; active = well fitted activation curve with a large enough effect in the main read-out, with a control signal flat, not every such curve was filed as active; also: % of control where 0% means no effect); conditions: HEK293 ACTOne CNG channel cells, membrane potential fluorescence; series mostly up to 22.9 µM
Procedure, shortened: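 HEK293 ACTOne cells with CNG channel (1000/well), endogenous PDE4; membrane potential dye, compounds up to 22.9 uM final. Fluorescence Ex 535/Em 590; RO 20-1724 (100 uM final) as reference.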

[9] = qHTS Assay for Lipid Storage Modulators (AID 1519; calls by dose curve); conditions: Drosophila S3 cells, BODIPY lipid droplet/cell ratio, laser cytometry, cells loaded with oleic acid; for activity change, negative = inhibition: at 57.5 µM (top of the series)
Procedure, shortened: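 Cells seeded at 5,000 per well were treated with compounds over a concentration series and loaded with oleic acid (400 uM, as added). Lipid droplet fluorescence (488 nm excitation, 500-530 nm channel) was read by laser-scanning cytometry and normalized to 20 uM Triacsin C.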

[10] = biological target: Dual specificity protein kinase CLK4 (Homo sapiens) (UniProt Q9HAZ1); experiment: qHTS Assay for Inhibitors of CDC-like Kinase 4 (Kinase-Glo Assay) (AID 1770); conditions: recombinant Clk4, Kinase-Glo ATP depletion luminescence; series mostly up to 66.7 µM; also: nearly all actives have a fitted effect of over 65% in size; also: potency is read from the fitted curve at half-maximal effect
Procedure, shortened: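 Inhibition was judged from remaining ATP, measured by Ultra-Glo luciferase bioluminescence after Clk4 (25 nM) had acted on RS peptide at 1 uM ATP for 4.5 hours, room temperature.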

[11] = biological target: Dual specificity protein kinase CLK4 (Homo sapiens) (UniProt Q9HAZ1); experiment: qHTS Assay for Inhibitors of CDC-like Kinase 4 (ADP-Glo Assay) (AID 1771); conditions: recombinant CLK4, ADP-Glo luminescence; series mostly up to 80 µM; also: nearly all actives have a fitted effect of over 70% in size; also: potency is read from the fitted curve at half-maximal effect
Procedure, shortened: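 Compounds are pin-transferred onto substrate mix (100 uM RS peptide, 1 uM ATP), then 25 nM Clk4 is added. After 1 hr at room temperature, ADP-Glo reagent runs 45 min, detection reagent 30 min, then luminescence is read.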

[12] = biological target: Ubiquitin carboxyl-terminal hydrolase 1 (Homo sapiens) (UniProt O94782); experiment: Inhibitors of USP1/UAF1: Pilot qHTS (AID 504865); conditions: purified USP1/UAF1, Ub-rhodamine cleavage fluorescence; series mostly up to 54.9 µM;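 also: rhodamine fluorescence freed from ubiquitin-rhodamine substrate followed over time; top concentration of the series differs between compounds; % is scaled to controls: 0 for no effect and ±100 for the full control effect; nearly all actives have a fitted effect of over 35% in size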
Procedure, shortened: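 Kinetic fluorescence assay: 1nM USP1/UAF1, 15 min compound preincubation, then 150nM Ub-Rho; 480/540 nm.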

[13] = biological target: Cytochrome P450 1A2 (Homo sapiens) (UniProt P05177); experiment: p450-cyp1a2 (AID 410; calls by dose curve; also: potency is read from the fitted curve at half-maximal effect); conditions: recombinant CYP1A2, luciferin-ME demethylation, luminescence; series mostly up to 57 µM
Procedure, shortened: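 O-Demethylation of luciferin 6' methyl ether by human CYP1A2 is monitored as luciferase luminescence. Substrate sits at Km (100uM); enzyme is 20nM. Values are scaled to 57 uM furafylline as maximal inhibition.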

[14] = biological target: Cytochrome P450 3A4 (Homo sapiens) (UniProt P08684); experiment: qHTS Assay for Inhibitors and Substrates of Cytochrome P450 3A4 (AID 884); conditions: recombinant CYP3A4, Luciferin-PPXE luminescence; series mostly up to 57.1 µM; also: potency is read from the fitted curve at half-maximal effect; nearly all actives have a fitted effect of over 50% in size
Procedure, shortened: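 Luminescent readout of luciferin produced by CYP3A4 (20 nM) dealkylation of Luciferin-PPXE, 25 uM (its KM). NADPH-driven reaction ran 60 min at RT after 10 min compound preincubation; data scaled to 57 uM ketoconazole as 100% inhibition.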

[15] = biological target: Dual specificity protein kinase CLK4 (Homo sapiens) (UniProt Q9HAZ1); experiment: qHTS Assay for Inhibitors of CDC-like Kinase 4 (ADP-FP Assay) (AID 1795); conditions: Transcreener ADP fluorescence polarization; series mostly up to 50 µM; also: nearly all actives have a fitted effect of over 60% in size; also: potency is read from the fitted curve at half-maximal effect
Procedure, shortened: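 Inhibition of ADP formation by 6.25 nM Clk4 is measured using 1 uM ATP and 100 uM RS repeat peptide over one hour. Produced ADP displaces a fluorescent tracer from antibody, lowering polarization.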

[16] = biological target: Cytochrome P450 3A4 (Homo sapiens) (UniProt P08684); experiment: qHTS Assay for Activators of Cytochrome P450 3A4 (AID 885); conditions: recombinant CYP3A4, Luciferin-PPXE luminescence, 60 min; series mostly up to 57.1 µM; also: nearly all actives have a fitted effect of over 65% in size
Procedure, shortened: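 Human CYP3A4 dealkylates Luciferin-PPXE to luciferin, which luciferase detection converts to light. Substrate was at its KM (25uM), buffer 200mM KPO4, reaction 60 min at RT.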

[17] = measured here: cell count channel max response
[18] = measured here: lipid channel max response

Chain of Cytochrome P450 1A2 (Homo sapiens) (P05177 whole entry, looked up): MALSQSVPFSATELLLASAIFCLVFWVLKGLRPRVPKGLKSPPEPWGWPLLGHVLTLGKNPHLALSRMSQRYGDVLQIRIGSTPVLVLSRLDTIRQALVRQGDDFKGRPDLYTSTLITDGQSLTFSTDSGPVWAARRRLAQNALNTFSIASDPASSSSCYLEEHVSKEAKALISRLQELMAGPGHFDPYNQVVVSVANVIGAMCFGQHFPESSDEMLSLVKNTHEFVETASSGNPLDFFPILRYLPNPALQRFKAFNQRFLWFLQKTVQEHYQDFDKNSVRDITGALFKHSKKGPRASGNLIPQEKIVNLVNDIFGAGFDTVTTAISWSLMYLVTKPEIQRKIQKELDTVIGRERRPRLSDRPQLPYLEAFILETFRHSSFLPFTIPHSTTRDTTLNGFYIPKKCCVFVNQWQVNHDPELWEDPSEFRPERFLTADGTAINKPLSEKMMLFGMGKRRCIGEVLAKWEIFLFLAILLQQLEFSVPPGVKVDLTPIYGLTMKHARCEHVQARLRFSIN
Chain of 3',5'-cyclic-AMP phosphodiesterase 4B (Homo sapiens) (Q07343 whole entry, looked up): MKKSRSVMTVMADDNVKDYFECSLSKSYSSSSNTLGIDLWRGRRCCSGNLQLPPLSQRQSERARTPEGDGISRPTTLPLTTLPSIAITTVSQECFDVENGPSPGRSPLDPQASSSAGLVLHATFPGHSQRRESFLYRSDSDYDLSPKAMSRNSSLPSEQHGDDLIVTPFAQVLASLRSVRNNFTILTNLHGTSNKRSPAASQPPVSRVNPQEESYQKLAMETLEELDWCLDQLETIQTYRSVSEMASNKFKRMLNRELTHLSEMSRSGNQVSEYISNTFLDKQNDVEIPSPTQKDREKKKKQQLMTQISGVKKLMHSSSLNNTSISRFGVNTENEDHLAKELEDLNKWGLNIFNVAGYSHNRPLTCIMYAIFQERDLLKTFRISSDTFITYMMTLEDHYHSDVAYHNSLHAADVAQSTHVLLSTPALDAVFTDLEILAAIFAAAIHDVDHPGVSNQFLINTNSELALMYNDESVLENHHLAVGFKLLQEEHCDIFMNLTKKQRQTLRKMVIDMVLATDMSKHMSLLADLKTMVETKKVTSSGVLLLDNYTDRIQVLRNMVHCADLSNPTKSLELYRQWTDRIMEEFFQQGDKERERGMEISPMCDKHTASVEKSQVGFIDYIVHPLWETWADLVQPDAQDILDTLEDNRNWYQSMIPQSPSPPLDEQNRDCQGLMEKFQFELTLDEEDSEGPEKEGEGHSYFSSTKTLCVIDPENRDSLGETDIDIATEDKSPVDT
Chain of Glucocorticoid receptor (Homo sapiens) (P04150 whole entry, looked up, the tested form may be a part): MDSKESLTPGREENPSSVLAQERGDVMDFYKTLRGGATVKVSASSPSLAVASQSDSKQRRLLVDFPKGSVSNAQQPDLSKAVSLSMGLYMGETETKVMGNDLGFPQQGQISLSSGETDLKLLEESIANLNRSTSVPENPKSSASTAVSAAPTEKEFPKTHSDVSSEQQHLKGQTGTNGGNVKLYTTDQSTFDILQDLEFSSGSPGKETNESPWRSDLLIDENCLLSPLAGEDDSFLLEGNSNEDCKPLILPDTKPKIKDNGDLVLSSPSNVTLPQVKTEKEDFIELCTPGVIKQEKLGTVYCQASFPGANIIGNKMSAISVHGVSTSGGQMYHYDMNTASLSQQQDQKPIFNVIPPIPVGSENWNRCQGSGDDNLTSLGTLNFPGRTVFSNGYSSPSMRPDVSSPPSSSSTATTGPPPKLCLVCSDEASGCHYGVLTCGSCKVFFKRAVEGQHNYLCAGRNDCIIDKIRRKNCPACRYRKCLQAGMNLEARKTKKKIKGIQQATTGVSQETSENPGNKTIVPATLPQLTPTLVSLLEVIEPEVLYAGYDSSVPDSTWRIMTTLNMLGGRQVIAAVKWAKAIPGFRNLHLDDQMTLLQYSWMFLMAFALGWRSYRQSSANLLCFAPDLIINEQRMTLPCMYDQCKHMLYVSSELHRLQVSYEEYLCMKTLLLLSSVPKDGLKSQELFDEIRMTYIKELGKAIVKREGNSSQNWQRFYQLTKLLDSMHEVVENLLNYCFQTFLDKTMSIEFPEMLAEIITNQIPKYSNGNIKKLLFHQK
Chain of Dual specificity protein kinase CLK4 (Homo sapiens) (Q9HAZ1 whole entry, looked up): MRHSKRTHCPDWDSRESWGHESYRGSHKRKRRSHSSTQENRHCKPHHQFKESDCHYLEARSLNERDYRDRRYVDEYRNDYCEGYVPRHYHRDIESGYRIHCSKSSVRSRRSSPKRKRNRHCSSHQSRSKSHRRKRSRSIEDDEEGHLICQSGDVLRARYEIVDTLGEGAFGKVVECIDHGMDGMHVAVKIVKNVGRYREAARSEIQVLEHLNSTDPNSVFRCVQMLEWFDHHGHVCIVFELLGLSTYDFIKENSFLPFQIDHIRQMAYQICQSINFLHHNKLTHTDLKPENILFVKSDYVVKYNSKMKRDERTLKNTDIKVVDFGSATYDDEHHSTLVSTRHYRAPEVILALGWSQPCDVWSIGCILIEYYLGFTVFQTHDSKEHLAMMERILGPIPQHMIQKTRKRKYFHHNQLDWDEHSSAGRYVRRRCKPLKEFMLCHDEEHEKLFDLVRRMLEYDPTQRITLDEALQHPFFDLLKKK
Chain of Ubiquitin carboxyl-terminal hydrolase 1 (Homo sapiens) (O94782 whole entry, looked up): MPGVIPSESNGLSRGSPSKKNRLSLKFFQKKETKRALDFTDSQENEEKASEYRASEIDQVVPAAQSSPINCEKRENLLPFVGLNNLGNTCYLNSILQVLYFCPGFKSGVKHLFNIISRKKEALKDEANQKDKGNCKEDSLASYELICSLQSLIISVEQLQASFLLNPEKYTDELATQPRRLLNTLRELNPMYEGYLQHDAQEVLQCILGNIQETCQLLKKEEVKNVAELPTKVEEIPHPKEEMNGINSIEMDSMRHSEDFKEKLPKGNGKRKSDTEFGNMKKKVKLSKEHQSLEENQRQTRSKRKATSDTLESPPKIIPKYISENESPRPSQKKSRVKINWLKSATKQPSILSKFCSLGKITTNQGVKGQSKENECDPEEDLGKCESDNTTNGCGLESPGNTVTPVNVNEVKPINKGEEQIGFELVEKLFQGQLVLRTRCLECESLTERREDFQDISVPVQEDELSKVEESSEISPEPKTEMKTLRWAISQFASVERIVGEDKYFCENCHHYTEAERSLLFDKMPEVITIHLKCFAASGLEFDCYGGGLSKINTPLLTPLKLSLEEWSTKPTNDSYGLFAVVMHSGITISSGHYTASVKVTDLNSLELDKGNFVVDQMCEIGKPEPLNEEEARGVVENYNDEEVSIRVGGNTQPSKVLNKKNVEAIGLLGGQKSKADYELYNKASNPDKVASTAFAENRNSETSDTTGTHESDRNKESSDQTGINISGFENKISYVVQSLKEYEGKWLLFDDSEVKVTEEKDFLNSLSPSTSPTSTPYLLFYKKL
Chain of Lysosomal acid glucosylceramidase (Homo sapiens) (P04062 whole entry, looked up): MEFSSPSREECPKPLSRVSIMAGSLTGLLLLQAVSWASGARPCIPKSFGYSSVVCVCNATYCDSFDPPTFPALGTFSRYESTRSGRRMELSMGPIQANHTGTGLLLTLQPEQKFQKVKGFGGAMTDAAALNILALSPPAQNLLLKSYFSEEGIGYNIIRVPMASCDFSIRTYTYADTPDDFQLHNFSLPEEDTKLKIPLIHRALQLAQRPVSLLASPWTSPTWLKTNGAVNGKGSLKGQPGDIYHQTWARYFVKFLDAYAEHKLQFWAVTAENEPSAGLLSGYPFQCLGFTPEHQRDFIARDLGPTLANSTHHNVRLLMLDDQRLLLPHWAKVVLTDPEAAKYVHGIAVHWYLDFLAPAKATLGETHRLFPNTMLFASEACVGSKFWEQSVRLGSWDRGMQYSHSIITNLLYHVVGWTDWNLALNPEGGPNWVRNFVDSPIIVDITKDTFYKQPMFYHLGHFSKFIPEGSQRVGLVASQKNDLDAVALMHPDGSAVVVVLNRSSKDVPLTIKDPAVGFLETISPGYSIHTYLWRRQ
Chain of Cytochrome P450 3A4 (Homo sapiens) (P08684 whole entry, looked up): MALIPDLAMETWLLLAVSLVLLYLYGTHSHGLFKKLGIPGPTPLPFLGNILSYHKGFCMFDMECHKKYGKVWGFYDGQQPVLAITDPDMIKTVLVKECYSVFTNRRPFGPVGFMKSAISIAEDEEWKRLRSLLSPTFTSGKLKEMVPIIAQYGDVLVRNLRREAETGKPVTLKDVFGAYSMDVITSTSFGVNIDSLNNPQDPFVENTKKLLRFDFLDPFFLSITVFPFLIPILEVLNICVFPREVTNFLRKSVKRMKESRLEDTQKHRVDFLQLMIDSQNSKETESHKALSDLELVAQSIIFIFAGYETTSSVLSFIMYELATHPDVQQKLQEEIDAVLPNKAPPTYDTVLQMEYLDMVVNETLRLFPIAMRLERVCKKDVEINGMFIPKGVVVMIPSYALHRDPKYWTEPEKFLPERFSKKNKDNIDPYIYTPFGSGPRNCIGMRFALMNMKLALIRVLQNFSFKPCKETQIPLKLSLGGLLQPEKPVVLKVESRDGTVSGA

COc1cccc(Nc2ncc3nc(C)c(=O)n(C[C@H]4CCCO4)c3n2)c1
-4.6%: max response [9, 17]
active: Potency [10] 12.6 µM | Potency [11] 17.8 µM
-7.75%: max response [9, 18]
inactive: Potency [1] > 11.4 µM | activity change, negative = inhibition [2] -22.6% | activity change, negative = inhibition [3] 8.96% | activity, negative = inhibition [4] -10.3% | Potency [5] > 9.22 µM | Potency [6] > 46 µM | Potency [7] | Potency [8] | activity change, negative = inhibition [9] -3.96% | Potency [12]

N#CCCn1c(=O)c(-c2cc(F)cc(F)c2)nc2cnc(Oc3ccccc3)nc21
active: Potency [13] 2 µM
10.8%: max response [9, 17]
17.1%: max response [9, 18]
inactive: Potency [1] > 11.4 µM | activity change, negative = inhibition [2] -18% | activity change, negative = inhibition [3] 1.84% | activity, negative = inhibition [4] -2.23% | Potency [5] > 9.22 µM | Potency [6] > 46 µM | Potency [7] | Potency [8] | activity change, negative = inhibition [9] 7.78% | Potency [10] | Potency [11] | Potency [12]

COc1ccc(CNc2ncnc3ccc(-c4ccoc4)cc23)c(OC)c1
6.18%: max response [9, 18]
inactive: activity, negative = inhibition [4] -19.6% | Potency [5] > 46 µM | Potency [6] > 46 µM | Potency [7] | activity change, negative = inhibition [9] -9.76% | Potency [12]
19.6%: max response [9, 17]
active: Potency [13] 1.58 µM | Potency [14] 3.16 µM | Potency [11] 1 µM | Potency [15] 0.282 µM

N#Cc1ccccc1-c1ccc2ncnc(NCc3cccs3)c2c1
0.851%: max response [9, 17]
-0.129%: max response [9, 18]
inactive: Potency [1] > 11.4 µM | activity change, negative = inhibition [2] -0.438% | activity change, negative = inhibition [3] 20.9% | activity, negative = inhibition [4] -2.46% | Potency [5] > 46 µM | Potency [6] > 46 µM | Potency [7] | Potency [8] | activity change, negative = inhibition [9] 2.64% | Potency [12]
active: Potency [11] 3.16 µM

COCCn1c(=O)c(-c2ccc(OC)cc2)nc2cnc(N3CCN(C)CC3)nc21
21%: max response [9, 18]
inactive: Potency [1] > 11.4 µM | activity change, negative = inhibition [2] 29.4% | Potency [5] > 9.22 µM | Potency [6] > 46 µM | Potency [7] | Potency [8] | activity change, negative = inhibition [9] 6% | Potency [10] | Potency [11] | Potency [12]
16%: max response [9, 17]

COCCn1c(=O)c(-c2ccccc2)nc2cnc(N(C)C)nc21
inactive: Potency [1] > 11.4 µM | activity change, negative = inhibition [2] -2% | activity change, negative = inhibition [3] 10.9% | Potency [5] > 9.22 µM | Potency [6] > 46 µM | Potency [16] | activity change, negative = inhibition [9] 6.53% | Potency [10] | Potency [11] | Potency [12]
13.8%: max response [9, 18]
active: Potency [13] 3.16 µM
12.4%: max response [9, 17]

CN1CCN(c2ncc3nc(-c4cccc(C#N)c4)c(=O)n(C)c3n2)CC1
active: Potency [13] 12.6 µM
0.284%: max response [9, 18]
0.187%: max response [9, 17]
inactive: Potency [1] > 11.4 µM | activity change, negative = inhibition [2] 0.861% | activity change, negative = inhibition [3] 13.1% | activity, negative = inhibition [4] -0.0628% | Potency [5] > 9.22 µM | Potency [6] > 46 µM | Potency [7] | Potency [8] | activity change, negative = inhibition [9] 1.68% | Potency [10] | Potency [15] | Potency [12]
